Results reported in PubChem BioAssay (EPA / NIEHS).
Calls of active or inactive are those of the source. Rule for the calls: active = hit-call score of the fitted dose curve at least 0.9, where 1 is the maximum; inactive = score below 0.9.

Experiment: ATG_PPRE_CIS: Attagene CIS-FACTORIAL HepG2 Assay for human Peroxisome Proliferator-activated Response Element (PPRE) (AID 2282958)
Conditions: HepG2 PPRE cis-element reporter, Attagene transcription factor profiling; actives raise or lower the signal
Method in brief: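 DMSO served as negative control and baseline for bidirectional curve fitting. Signal came from PPRE-regulated reporter mRNA in HepG2 cells, measured 24 h post-dosing by RT-PCR, 6-FAM primer extension and capillary electrophoresis.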

Row | SMILES | outcome | AC50
1 | CC(=O)OCCc1ccccc1 | inactive | –
2 | CC(=O)OC/C=C(/C)CCC=C(C)C | inactive | –
3 | O=S(=O)(O)c1ccc(N=Nc2c(O)ccc3ccccc23)cc1 | inactive | –
4 | N=C1C=CC(=C(c2ccc(N)cc2)c2ccc(N)cc2)C=C1 | inactive | –
5 | COc1cc(O)c(C(=O)c2ccccc2)cc1S(=O)(=O)O | inactive | –
6 | c1ccc2cnccc2c1 | inactive | –
7 | CC1(C)CCC[C@]2(C)[C@H]3CC(=O)O[C@]3(C)CC[C@@H]12 | inactive | –
8 | C=CC(=O)OCC(C)OCC(C)OCC(C)OC(=O)C=C (configuration not stated) | inactive | –
9 | Nc1ccc(O)c([N+](=O)[O-])c1 | inactive | –
10 | O=C(O)c1cc(O)c2ccccc2c1O | inactive | –
11 | O=C(Oc1ccccc1)c1ccccc1C(=O)Oc1ccccc1 | inactive | –
12 | CC(=O)CCC1=C(C)CCCC1(C)C | inactive | –
13 | Oc1ccc(/C=C/c2cc(O)cc(O)c2)cc1 | – | 100 µM (active)
14 | CCCCNS(=O)(=O)c1ccc(C)cc1 | inactive | –
15 | Cc1c(C(=O)c2c[nH]n(C)c2=O)ccc(S(C)(=O)=O)c1C1=NOCC1 | inactive | –
16 | O=C(Cl)c1ccc(C(=O)Cl)cc1 | inactive | –
17 | O=C1CCCCCCCCCCC1 | inactive | –
18 | CCC(=O)C1CC(C(C)C)CC=C1C (configuration not stated) | inactive | –
19 | O=C(O)CCC(=O)O | inactive | –

Row | SMILES | outcome | AC50
20 | CCCCCCCCCC(C)=O | inactive | –
21 | CCCCC(CC)COC(=O)/C=C/c1ccc(OC)cc1 (configuration not stated) | inactive | –
22 | CCCC/C=C/C=C\C=O | inactive | –
23 | CC(CC=O)CC(C)(C)C (configuration not stated) | inactive | –
24 | OCCCc1ccccc1 | inactive | –
25 | Nc1cccc(N)n1 | inactive | –
26 | C=C(C)C(=O)OCC(O)COc1ccc(C(C)(C)c2ccc(OCC(O)COC(=O)C(=C)C)cc2)cc1 (configuration not stated) | – | 14.7 µM (active)
27 | CCCCOC(=O)CCC(C)=O | inactive | –
28 | O=C(OCCc1ccccc1)c1ccccc1 | inactive | –
29 | Oc1ccc(-c2ccccc2)c(Cl)c1 | – | 33.4 µM (active)
30 | CC(C)C(=O)OCCOc1ccccc1 | inactive | –
31 | O=C(O)CC(C(=O)O)S(=O)(=O)O (configuration not stated) | inactive | –
32 | CC=C(C)C(C)=O | inactive | –
33 | CC1C(C)(C)C2=C(C(=O)CCC2)C1(C)C (configuration not stated) | inactive | –
34 | CCCCC(C=O)CC (configuration not stated) | inactive | –
35 | COC(=O)c1ccc(C(=O)OC)c(C(=O)OC)c1 | inactive | –
36 | CC1=CC(C)C(C=O)CC1 (configuration not stated) | inactive | –
37 | COc1cc(C)ccc1O | inactive | –

Experiment: ATG_RORE_CIS: Attagene CIS-FACTORIAL HepG2 Assay for human RAR-related Orphan Receptor Element (RORE) (AID 2282959)
Conditions: HepG2 Attagene cis-factorial RORE reporter, mRNA; actives raise or lower the signal
Method in brief: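 Transfect HepG2 with MRTUs; treat 24 h; extract RNA; RT with oligo(dT); PCR with reporter-specific primers; 6-FAM primer extension; HpaI digest 2 h at 37 C; capillary electrophoresis. Fit vs DMSO, bidirectional.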

Row | SMILES | outcome | AC50
38 | CC(=O)OCCc1ccccc1 | inactive | –
39 | CC(=O)OC/C=C(/C)CCC=C(C)C | inactive | –
40 | O=S(=O)(O)c1ccc(N=Nc2c(O)ccc3ccccc23)cc1 | inactive | –
41 | N=C1C=CC(=C(c2ccc(N)cc2)c2ccc(N)cc2)C=C1 | inactive | –
42 | COc1cc(O)c(C(=O)c2ccccc2)cc1S(=O)(=O)O | inactive | –
43 | c1ccc2cnccc2c1 | inactive | –
44 | CC1(C)CCC[C@]2(C)[C@H]3CC(=O)O[C@]3(C)CC[C@@H]12 | inactive | –
45 | C=CC(=O)OCC(C)OCC(C)OCC(C)OC(=O)C=C (configuration not stated) | – | 44.5 µM (active)
46 | Nc1ccc(O)c([N+](=O)[O-])c1 | inactive | –
47 | O=C(O)c1cc(O)c2ccccc2c1O | inactive | –
48 | O=C(Oc1ccccc1)c1ccccc1C(=O)Oc1ccccc1 | inactive | –
49 | CC(=O)CCC1=C(C)CCCC1(C)C | inactive | –
50 | Oc1ccc(/C=C/c2cc(O)cc(O)c2)cc1 | inactive | –
51 | CCCCNS(=O)(=O)c1ccc(C)cc1 | inactive | –
52 | Cc1c(C(=O)c2c[nH]n(C)c2=O)ccc(S(C)(=O)=O)c1C1=NOCC1 | inactive | –
53 | O=C(Cl)c1ccc(C(=O)Cl)cc1 | inactive | –
54 | O=C1CCCCCCCCCCC1 | inactive | –
55 | CCC(=O)C1CC(C(C)C)CC=C1C (configuration not stated) | inactive | –
56 | O=C(O)CCC(=O)O | inactive | –

Row | SMILES | outcome | AC50
57 | CCCCCCCCCC(C)=O | inactive | –
58 | CCCCC(CC)COC(=O)/C=C/c1ccc(OC)cc1 (configuration not stated) | inactive | –
59 | CCCC/C=C/C=C\C=O | inactive | –
60 | CC(CC=O)CC(C)(C)C (configuration not stated) | inactive | –
61 | OCCCc1ccccc1 | inactive | –
62 | Nc1cccc(N)n1 | inactive | –
63 | C=C(C)C(=O)OCC(O)COc1ccc(C(C)(C)c2ccc(OCC(O)COC(=O)C(=C)C)cc2)cc1 (configuration not stated) | inactive | –
64 | CCCCOC(=O)CCC(C)=O | inactive | –
65 | O=C(OCCc1ccccc1)c1ccccc1 | inactive | –
66 | Oc1ccc(-c2ccccc2)c(Cl)c1 | – | 33.4 µM (active)
67 | CC(C)C(=O)OCCOc1ccccc1 | inactive | –
68 | O=C(O)CC(C(=O)O)S(=O)(=O)O (configuration not stated) | inactive | –
69 | CC=C(C)C(C)=O | inactive | –
70 | CC1C(C)(C)C2=C(C(=O)CCC2)C1(C)C (configuration not stated) | inactive | –
71 | CCCCC(C=O)CC (configuration not stated) | inactive | –
72 | COC(=O)c1ccc(C(=O)OC)c(C(=O)OC)c1 | inactive | –
73 | CC1=CC(C)C(C=O)CC1 (configuration not stated) | inactive | –
74 | COc1cc(C)ccc1O | inactive | –

Experiment: ATG_Sox_CIS: Attagene CIS-FACTORIAL HepG2 Assay for human SRY-box transcription factor (SOX) (AID 2282960)
Conditions: HepG2 Attagene cis-factorial SOX reporter, mRNA; actives raise or lower the signal
Method in brief: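 Fluorescence-labelled cDNA fragments from reporter transcripts, sized by CE, give the signal. Cells: HepG2, transiently transfected with cis-regulated reporter units. Exposure 24 h; DMSO negative control; bidirectional curve fitting.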

Row | SMILES | outcome | AC50
75 | CC(=O)OCCc1ccccc1 | inactive | –
76 | CC(=O)OC/C=C(/C)CCC=C(C)C | inactive | –
77 | N=C1C=CC(=C(c2ccc(N)cc2)c2ccc(N)cc2)C=C1 | inactive | –
78 | COc1cc(O)c(C(=O)c2ccccc2)cc1S(=O)(=O)O | inactive | –
79 | CC1(C)CCC[C@]2(C)[C@H]3CC(=O)O[C@]3(C)CC[C@@H]12 | inactive | –
80 | O=C(Oc1ccccc1)c1ccccc1C(=O)Oc1ccccc1 | inactive | –
81 | CC(=O)CCC1=C(C)CCCC1(C)C | inactive | –
82 | CCCCNS(=O)(=O)c1ccc(C)cc1 | inactive | –
83 | Cc1c(C(=O)c2c[nH]n(C)c2=O)ccc(S(C)(=O)=O)c1C1=NOCC1 | inactive | –
84 | O=C(Cl)c1ccc(C(=O)Cl)cc1 | inactive | –
85 | CCCCCCCCCC(C)=O | inactive | –
86 | CCCCC(CC)COC(=O)/C=C/c1ccc(OC)cc1 (configuration not stated) | inactive | –
87 | CCCC/C=C/C=C\C=O | – | 162 µM (active)
88 | CC(CC=O)CC(C)(C)C (configuration not stated) | inactive | –
89 | OCCCc1ccccc1 | inactive | –
90 | Nc1cccc(N)n1 | inactive | –
91 | C=C(C)C(=O)OCC(O)COc1ccc(C(C)(C)c2ccc(OCC(O)COC(=O)C(=C)C)cc2)cc1 (configuration not stated) | – | 65 µM (active)
92 | CCCCOC(=O)CCC(C)=O | inactive | –
93 | O=C(OCCc1ccccc1)c1ccccc1 | inactive | –
94 | Oc1ccc(-c2ccccc2)c(Cl)c1 | inactive | –
95 | CC(C)C(=O)OCCOc1ccccc1 | inactive | –
96 | O=C(O)CC(C(=O)O)S(=O)(=O)O (configuration not stated) | inactive | –
97 | CC1=CC(C)C(C=O)CC1 (configuration not stated) | inactive | –
